Results: PubChem BioAssay (NCI)
The panel holds about 83,000 compounds, 20% with a hit somewhere; the sample as a whole holds those more often.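 Results are percent growth after 48 hours of single-concentration exposure. 100 means growth as in untreated cells, lower positive values show inhibition; negative values down to -100 show cell death.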

Tests used:
Test in all cases: NCI-60 one-dose screen, 48 h (100 = growth as untreated, 0 = no growth, -100 = all killed)
Conditions in all cases: 10 µM unless noted; active = growth percent below 10; inactive = the rest
[1] = system: DU-145 prostate
[2] = system: MALME-3M melanoma
[3] = system: MDA-MB-231 breast
[4] = system: RXF 393 renal
[5] = system: SF-268 CNS
[6] = system: SF-295 CNS
[7] = system: SF-539 CNS
[8] = system: UACC-257 melanoma
[9] = system: M14 melanoma
[10] = system: HCT-15 colon
[11] = system: HT29 colon
[12] = system: SNB-75 CNS
[13] = system: SNB-19 CNS
[14] = system: U251 CNS
[15] = system: PC-3 prostate
[16] = system: SK-MEL-5 melanoma
[17] = system: UACC-62 melanoma
[18] = system: LOX IMVI melanoma
[19] = system: SK-MEL-28 melanoma
[20] = system: K-562 leukemia

Measured: growth

COP(=S)(N1CC1)N1CC1
inactive: [1] 123% | [2] 105% | [3] 93% | [4] 114% | [5] 112% | [6] 104% | [7] 94.3% | [8] 147% | [9] 99.5% | [10] 109% | [11] 103% | [12] 103% | [13] 112% | [14] 108% | [15] 91.9% | [16] 104% | [17] 109% | [18] 104% | [19] 114%

Nc1ccc(OCCNS(=O)(=O)c2cccc(S(=O)(=O)F)c2)c(Cl)c1
inactive: [20] 95.1% | [2] 86.2% | [3] 100% | [5] 102% | [6] 89.2% | [7] 93.5% | [8] 75.4% | [9] 97.3% | [10] 93.4% | [11] 106% | [12] 50.5% | [13] 96.6% | [15] 97.6% | [16] 97.1% | [17] 93.2% | [18] 94.2% | [19] 88.8%

N#CC1C(C#N)C2CCC1C1C2N1c1ccccc1 (configuration not stated)
inactive: [1] 118% | [2] 85.7% | [3] 110% | [4] 103% | [5] 104% | [6] 103% | [7] 104% | [8] 117% | [9] 101% | [10] 97.9% | [11] 114% | [12] 87.1% | [13] 104% | [14] 111% | [16] 104% | [17] 105% | [18] 103% | [19] 106%

O=C(O)C(Cl)(Cl)C(F)(F)F
inactive: [1] 108% | [2] 105% | [3] 102% | [5] 99.3% | [6] 99.9% | [7] 102% | [8] 105% | [9] 105% | [10] 104% | [11] 103% | [12] 97.7% | [13] 105% | [14] 108% | [15] 102% | [16] 103% | [17] 105% | [18] 106% | [19] 110%

CC(=O)O[C@H]1CC[C@]2(C)[C@H]3CC[C@]4(C)[C@@H](OC(C)=O)CC[C@H]4[C@@H]3[C@@H](C)[C@]2(O)C1
inactive: [1] 107% | [20] 85.1% | [3] 108% | [4] 114% | [5] 112% | [7] 99.6% | [8] 127% | [9] 109% | [10] 108% | [11] 106% | [12] 92.5% | [13] 111% | [14] 111% | [15] 89.6% | [16] 106% | [17] 98.4% | [18] 96.8% | [19] 117%

Cc1ccc(C(=O)NCCCOc2ccc(N3C(N)=NC(N)=NC3(C)C)cc2Cl)cc1S(=O)(=O)F
inactive: [1] 126% | [2] 70.4% | [3] 98.6% | [5] 54.3% | [6] 111% | [7] 54.1% | [9] 76.7% | [10] 102% | [11] 59.4% | [12] 87.6% | [13] 72.2% | [14] 37.6% | [15] 28.5% | [16] 32.9% | [17] 30.1% | [18] 26.7% | [19] 104%
